# From the supplement of paper PMC8728848
# Shown is part of a subset that was picked to be rich in the strongest signals.
# What was measured:
# Assay in all cases: glycan array binding signal (z-score within array); higher = stronger binding
# Conditions in all cases: glycan notation: IUPAC condensed, linker removed
# [1] = target: Fuc(a1-2)Gal(b1-3)GalNAc(a1-3)[Fuc(a1-2)]Gal(b1-4)GlcNAc
# Method in brief: (§1)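 Glycan array data were curated from 3228 arrays in the Consortium for Functional Glycomics database and kept only where the protein sequence was available. Glycan names were converted to IUPAC-condensed notation, and columns mapping to the same glycan were averaged. The binding signal is a within-array Z-score, averaged across arrays of the same protein sequence at different concentrations or buffers and across linkers. Negative Z-scores can be read as non-binding.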
# [2] = target: Fuc(a1-2)Gal(b1-4)GlcNAc(b1-2)Man(a1-3)[Fuc(a1-2)Gal(b1-4)GlcNAc(b1-2)Man(a1-6)]Man(b1-4)GlcNAc(b1-4)GlcNAc
# Method in brief: as §1
# [3] = target: Fuc(a1-2)Gal(b1-4)GlcNAc(b1-2)Man(a1-3)[Fuc(a1-2)Gal(b1-4)GlcNAc(b1-2)Man(a1-6)]Man(b1-4)GlcNAc(b1-4)[Fuc(a1-6)]GlcNAc
# Method in brief: as §1
# [4] = target: Fuc(a1-2)Gal(b1-4)GlcNAc(b1-6)GalNAc
# Method in brief: as §1
# [5] = target: Fuc(a1-2)Gal6S(b1-3)GlcNAc6S
# Method in brief: as §1
# [6] = target: Fuc(a1-2)Gal6S(b1-4)Glc6S
# Method in brief: as §1
# [7] = target: Fuc(a1-2)[Gal(a1-3)]Gal(b1-3)GlcNAc(b1-2)Man(a1-3)[Fuc(a1-2)[Gal(a1-3)]Gal(b1-3)GlcNAc(b1-2)Man(a1-6)]Man(b1-4)GlcNAc(b1-4)[Fuc(a1-6)]GlcNAc
# Method in brief: as §1
# [8] = target: Fuc(a1-2)[Gal(a1-3)]Gal(b1-4)GlcNAc(b1-2)Man(a1-3)[Fuc(a1-2)[Gal(a1-3)]Gal(b1-4)GlcNAc(b1-2)Man(a1-6)]Man(b1-4)GlcNAc(b1-4)[Fuc(a1-6)]GlcNAc
# Method in brief: as §1
# [9] = target: Fuc(a1-2)[Gal(a1-3)]Gal(b1-4)[Fuc(a1-3)]GlcNAc
# Method in brief: as §1
# [10] = target: Fuc(a1-2)[GalNAc(a1-3)]Gal(b1-3)GalNAc(a1-3)[Fuc(a1-2)]Gal(b1-4)GlcNAc
# Method in brief: as §1
# [11] = target: Fuc(a1-2)[GalNAc(a1-3)]Gal(b1-3)GlcNAc
# Method in brief: as §1
# [12] = target: Fuc(a1-2)[GalNAc(a1-3)]Gal(b1-3)GlcNAc(b1-2)Man(a1-3)[Fuc(a1-2)[GalNAc(a1-3)]Gal(b1-3)GlcNAc(b1-2)Man(a1-6)]Man(b1-4)GlcNAc(b1-4)[Fuc(a1-6)]GlcNAc
# Method in brief: as §1
# [13] = target: Fuc(a1-2)[GalNAc(a1-3)]Gal(b1-3)GlcNAc(b1-3)GalNAc
# Method in brief: as §1
# [14] = target: Fuc(a1-2)[GalNAc(a1-3)]Gal(b1-3)GlcNAc(b1-6)GalNAc
# Method in brief: as §1
# [15] = target: Fuc(a1-2)[GalNAc(a1-3)]Gal(b1-4)GlcNAc(b1-2)Man(a1-3)[Fuc(a1-2)[GalNAc(a1-3)]Gal(b1-4)GlcNAc(b1-2)Man(a1-6)]Man(b1-4)GlcNAc(b1-4)GlcNAc
# Method in brief: as §1
# [16] = target: Fuc(a1-2)[GalNAc(a1-3)]Gal(b1-4)GlcNAc(b1-3)GalNAc
# Method in brief: as §1
# [17] = target: Fuc(a1-2)[GalNAc(b1-3)]Gal
# Method in brief: as §1
# [18] = target: Fuc(a1-3)GlcNAc
# Method in brief: as §1
# [19] = target: Fuc(a1-3)[GalNAc(b1-4)]GlcNAc6S
# Method in brief: as §1
# [20] = target: Fuc(a1-3)[GalNAc3S(b1-4)]GlcNAc
# Method in brief: as §1
# [21] = target: Fuc(b1-3)GlcNAc
# Method in brief: as §1
# [22] = target: Gal(a1-3)Gal(b1-4)GlcNAc(b1-3)GalNAc
# Method in brief: as §1
# [23] = target: Gal(b1-3)GalNAc(a1-3)[Fuc(a1-2)]Gal(b1-4)Glc
# Method in brief: as §1
# [24] = target: Gal(b1-3)GlcNAc(b1-2)Man(a1-3)[Gal(b1-3)GlcNAc(b1-2)Man(a1-6)]Man(b1-4)GlcNAc(b1-4)[Fuc(a1-6)]GlcNAc
# Method in brief: as §1
# [25] = target: Gal(b1-4)GalNAc(a1-3)[Fuc(a1-2)]Gal(b1-4)GlcNAc
# Method in brief: as §1
# [26] = target: Gal(b1-4)Glc
# Method in brief: as §1
# [27] = target: Gal(b1-4)GlcNAc(b1-2)Man(a1-3)[Gal(b1-4)GlcNAc(b1-2)][GlcNAc(b1-4)]Man(b1-4)GlcNAc(b1-4)GlcNAc
# Method in brief: as §1
# [28] = target: Gal(b1-4)GlcNAc(b1-3)Gal(b1-4)[Fuc(a1-3)GlcNAc(b1-6)]Gal(b1-4)Glc
# Method in brief: as §1
# [29] = target: Gal6S(b1-4)Glc
# Method in brief: as §1
# [30] = target: Gal6S(b1-4)GlcNAc6S
# Method in brief: as §1
# [31] = target: GlcA(b1-6)Gal
# Method in brief: as §1
# [32] = target: GlcNAc(b1-2)Man(a1-3)[GlcNAc(b1-2)Man(a1-6)]Man(b1-4)GlcNAc(b1-4)[Fuc(a1-6)]GlcNAc
# Method in brief: as §1
# [33] = target: GlcNAc(b1-2)[GlcNAc(b1-4)]Man(a1-3)[GlcNAc(b1-4)][GlcNAc(b1-2)[GlcNAc(b1-6)]Man(a1-6)]Man(b1-4)GlcNAc(b1-4)[Fuc(a1-6)]GlcNAc
# Method in brief: as §1
# [34] = target: GlcNAc(b1-4)[GlcNAc(b1-6)]GalNAc
# Method in brief: as §1
# [35] = target: Neu5Ac(a2-3)Gal(b1-4)GlcNAc(b1-2)[Neu5Ac(a2-3)Gal(b1-4)GlcNAc(b1-6)]Man(a1-6)[Neu5Ac(a2-3)Gal(b1-4)GlcNAc(b1-2)Man(a1-3)]Man(b1-4)GlcNAc(b1-4)GlcNAc
# Method in brief: as §1
# [36] = target: Neu5Ac(a2-3)Gal(b1-4)[Fuc(a1-3)]GlcNAc(b1-3)Gal(b1-4)GlcNAc
# Method in brief: as §1
# [37] = target: Neu5Ac(a2-3)Gal(b1-4)[Fuc(a1-3)]GlcNAc(b1-3)GalNAc
# Method in brief: as §1
# [38] = target: Neu5Ac(a2-3)GalNAc(b1-4)GlcNAc
# Method in brief: as §1
# [39] = target: Neu5Ac(a2-6)Gal(b1-4)GlcNAc(b1-3)Gal(b1-4)[Fuc(a1-3)]GlcNAc(b1-3)Gal(b1-4)[Fuc(a1-3)]GlcNAc
# Method in brief: as §1
# [40] = target: Neu5Ac(a2-6)Gal(b1-4)GlcNAc(b1-6)[Gal(b1-3)GlcNAc(b1-3)]Gal(b1-4)Glc
# Method in brief: as §1
# [41] = target: Neu5Ac(a2-6)GlcNAc(b1-4)GlcNAc
# Method in brief: as §1
# [42] = target: Neu5Ac(a2-8)Neu5Ac(a2-8)Neu5Ac
# Method in brief: as §1
# [43] = target: Neu5Gc(a2-3)Gal(b1-3)GlcNAc
# Method in brief: as §1
# [44] = target: Neu5Gc(a2-3)Gal(b1-4)Glc
# Method in brief: as §1
binder,measurement,setting,value
"CvGal1 (Crassostrea virginica), A7Y0I5 (protein) MTYQISKISQPFTSYIPNGLHIGKHLLLRGRVSYGTEAFAINLQQNPEPCNGEVAFHFNPRPGEQQCVRNSFDGGSWMDEERDQPHFPFDEGRSFTLRIEVAEEGFRTYVNGKPYVNFSHRLDLGNVHYLYLTEGAEFYDISYQDRYTLPYKSEIPQQMNVGKAVRIRGASQDNDGFSVNFACDPDNENCAFHFNPRPNEGVVVRNANLGGWGDEERDYEAEFPFHPYNYFDAMFICTDDKYLVHVNDKYFTEFNHRGGVDASSFFNIVGNLDIQDVEYFEPLEDDFVKTIPSGLVKGDVLIFRGFMKPGGDTFSINFMNGYSVEDDIAFHLNPRVGEGQVVMNCCMGGAWGDEEREDIPSPLADREPFEVKVVVKKNKFKVYVNGKKCMKFAARGNLEDIKGVNIKGEAYVYEVKLERKLEDSWEYLPGGFRVGGWVVVQAIPKKGSEGFAINFRTGSDEDSDIAFHFNPRLQENCTIRNSCAGGAWGGEERDQPDFPFEKKDTCEIAIQAQPDRFVTYVNGKRYIEFNHRLPLESITCVELTGRADFFEPKFF",glycan array binding signal (z-score),[1],6.13
same,glycan array binding signal (z-score),[2],0.157
same,glycan array binding signal (z-score),[3],-0.053
same,glycan array binding signal (z-score),[4],-0.258
same,glycan array binding signal (z-score),[5],-0.213
same,glycan array binding signal (z-score),[6],-0.259
same,glycan array binding signal (z-score),[7],0.478
same,glycan array binding signal (z-score),[8],1.42
same,glycan array binding signal (z-score),[9],-0.263
same,glycan array binding signal (z-score),[10],3.63
same,glycan array binding signal (z-score),[11],4.14
same,glycan array binding signal (z-score),[12],4.71
same,glycan array binding signal (z-score),[13],1.75
same,glycan array binding signal (z-score),[14],3.97
same,glycan array binding signal (z-score),[15],6.1
same,glycan array binding signal (z-score),[16],5.16
same,glycan array binding signal (z-score),[17],-0.306
same,glycan array binding signal (z-score),[18],-0.088
same,glycan array binding signal (z-score),[19],-0.215
same,glycan array binding signal (z-score),[20],-0.259
same,glycan array binding signal (z-score),[21],-0.219
same,glycan array binding signal (z-score),[22],-0.197
same,glycan array binding signal (z-score),[23],3.55
same,glycan array binding signal (z-score),[24],-0.265
same,glycan array binding signal (z-score),[25],4.11
same,glycan array binding signal (z-score),[26],-0.253
same,glycan array binding signal (z-score),[27],-0.195
same,glycan array binding signal (z-score),[28],-0.264
same,glycan array binding signal (z-score),[29],-0.291
same,glycan array binding signal (z-score),[30],-0.182
same,glycan array binding signal (z-score),[31],-0.259
same,glycan array binding signal (z-score),[32],-0.3
same,glycan array binding signal (z-score),[33],-0.249
same,glycan array binding signal (z-score),[34],-0.23
same,glycan array binding signal (z-score),[35],-0.283
same,glycan array binding signal (z-score),[36],-0.226
same,glycan array binding signal (z-score),[37],-0.166
same,glycan array binding signal (z-score),[38],-0.277
same,glycan array binding signal (z-score),[39],-0.28
same,glycan array binding signal (z-score),[40],-0.245
same,glycan array binding signal (z-score),[41],-0.303
same,glycan array binding signal (z-score),[42],-0.236
same,glycan array binding signal (z-score),[43],-0.239
same,glycan array binding signal (z-score),[44],-0.311
